Measurements as given in PubChem BioAssay (NCATS).
Inconclusive results are not listed. Activity calls are given as the source filed them. Calls come from the whole dose curve; as a rule, active = well fitted activation curve with a large enough effect; inconclusive = small, poorly fitted or top-dose-only effect; inactive = no such curve, though single readings can be large or run the other way.

Target: Arylsulfatase A (Homo sapiens) (UniProt P15289)
Test: qHTS screen for enhancers of Arylsulfatase A (ASA1): LOPAC Validation Assay (AID 720538); for activity change, positive = activation: 0% is about no effect
Details: ASA enzyme activity, LOPAC qHTS enhancer assay; series mostly up to 57.5 µM; activity change, positive = activation: at the top concentration
Outline: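 First, ASA-I179S fibroblasts from an MLD patient adhered for 6 hrs. Next, compounds were added for 48h. Then pNCS substrate (0.5mM final) with lysis buffer reacted 14h at room temperature before NaOH stop and fluorescence measurement.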
Potency is the fitted concentration of half-maximal effect.

Arylsulfatase A (Homo sapiens), sequence (P15289 whole entry, looked up): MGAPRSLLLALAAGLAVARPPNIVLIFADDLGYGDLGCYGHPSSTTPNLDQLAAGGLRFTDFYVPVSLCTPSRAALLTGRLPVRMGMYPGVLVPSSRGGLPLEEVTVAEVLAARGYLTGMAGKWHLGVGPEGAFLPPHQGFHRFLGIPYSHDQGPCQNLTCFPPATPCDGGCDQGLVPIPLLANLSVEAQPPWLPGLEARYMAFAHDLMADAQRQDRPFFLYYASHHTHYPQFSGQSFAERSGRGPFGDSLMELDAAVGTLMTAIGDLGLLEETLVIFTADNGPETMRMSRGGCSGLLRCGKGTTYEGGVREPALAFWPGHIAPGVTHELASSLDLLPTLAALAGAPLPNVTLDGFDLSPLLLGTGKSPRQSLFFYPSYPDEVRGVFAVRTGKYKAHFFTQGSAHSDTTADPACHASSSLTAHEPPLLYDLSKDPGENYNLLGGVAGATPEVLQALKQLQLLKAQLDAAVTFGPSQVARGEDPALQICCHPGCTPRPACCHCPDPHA

Compound	activity change, positive = activation	outcome	Potency
CC(N)C(=O)OC(C)(C)Cc1ccc(Cl)cc1 (stereo not given)	6.34% (inactive)	–	–
OC[C@H]1O[C@@H](n2cnc3c(NC4CCCC4)ncnc32)[C@H](O)[C@@H]1O	–	inactive	–
CCCN(CC1CC1)c1nc(C)nc(Nc2c(Cl)cc(Cl)cc2Cl)c1Cl	-38% (inactive)	–	–
O=[N+]([O-])c1ccc(CSc2ncnc3c2ncn3[C@@H]2O[C@H](CO)[C@@H](O)[C@H]2O)cc1	–	inactive	–
O=c1[nH]c2cc([N+](=O)[O-])c([N+](=O)[O-])cc2[nH]c1=O	–	–	8.49 µM (active)
CCCCCC(O)c1cccc(OCc2ccc3ccccc3n2)c1 (stereo not given)	-53.2% (inactive)	–	–
O=C(c1cc(O)c(O)c([N+](=O)[O-])c1)c1ccccc1F	–	–	19 µM (active)
CN1C2CCC1CC(OC(=O)C(O)c1ccccc1)C2 (stereo not given)	13.7% (inactive)	–	–
NC(=S)NCCC[C@H](N)C(=O)O	-20.1% (inactive)	–	–
CC(COc1ccc(/C=C/c2ccccc2)cc1)[N+](C)(C)C (stereo not given)	–	inactive; inhibitor; fitted 3.7933 uM	–
O=Nc1ccc2oc(=O)ccc2c1	2.49% (inactive)	–	–
COc1ccccc1N1CCN(CCN(C(=O)c2ccc(I)cc2)c2ccccn2)CC1	-16.3% (inactive)	–	–
C[C@@H](NC(=O)/C(C#N)=C/c1ccc(O)c(O)c1)c1ccccc1	-42.8% (inactive)	–	–
COc1ccc2c(c1)CCC1C2CC[C@@]2(C)C1CC[C@@H]2NCCCCCCN1C(=O)CCC1=O (stereo not given in full)	-68.6% (inactive)	–	–
C=C[C@@H]1CN2CC[C@@H]1C[C@H]2[C@H](O)c1ccnc2ccc(OC)cc12	–	inactive	–
Cn1c(=O)c2[nH]c(-c3ccccc3)nc2n(C)c1=O	–	inactive	–
CCc1c(C(=O)NCCc2ccc(N3CCCCC3)cc2)[nH]c2ccc(Cl)cc12	–	inactive; inhibitor; fitted 0.6746 uM	–
Clc1ccc(N2CCN(Cc3cc4ccccn4n3)CC2)cc1	-0.989% (inactive)	–	–

Compound	activity change, positive = activation	outcome	Potency
O=C1O/C(=C/Br)CCC1c1cccc2ccccc12 (stereo not given)	9.2% (inactive)	–	–
CO/N=C(\C(=O)N[C@@H]1C(=O)N2C(C(=O)O)=C(COC(C)=O)CS[C@H]12)c1csc(N)n1	2.96% (inactive)	–	–
OC[C@H]1O[C@@H](n2cnc3c(NC4CCCCC4)ncnc32)[C@H](O)[C@@H]1O	-24.7% (inactive)	–	–
C[C@@H](CN1CCC(Cc2ccccc2)CC1)[C@@H](O)c1ccc(O)cc1	39.5% (inactive)	–	–
C[N+]1(C)CCC(OC(=O)C(c2ccccc2)c2ccccc2)CC1	–	inactive	–
CNC(=O)[C@H]1O[C@@H](n2cnc3c(NCc4ccc(N)cc4)ncnc32)[C@H](O)[C@@H]1O	-18% (inactive)	–	–
NC(CCCP(=O)(O)O)C(=O)O (stereo not given)	-21.5% (inactive)	–	–
N=C(N)SCCc1ccc(CCSC(=N)N)cc1	17.9% (inactive)	–	–
NCCNC(=O)c1ncsc1-c1cccc(F)c1	–	inactive	–
CCOC(=O)N1CCN(/[N+]([O-])=N/Oc2ccc([N+](=O)[O-])cc2[N+](=O)[O-])CC1	-22.1% (inactive)	–	–
CCCCCCCCCCCCCCCC(=O)OC(CC(=O)O)C[N+](C)(C)C (stereo not given)	2.04% (inactive)	–	–
CN(C)c1ccc(/C=C2\C(=O)Nc3ccccc32)cc1	–	inactive	–
NCCCS(=O)(=O)O	5.11% (inactive)	–	–
COc1ccc(NC(=O)/C=C/c2ccc(Cl)cc2)cc1	20.2% (inactive)	–	–
N#C/C(=C\c1ccc(O)c(O)c1)C(=O)NCCCc1ccccc1	0.941% (inactive)	–	–
COc1cc2nc(N3CCN(C(=O)OCc4ccccc4)C(C(=O)NC(C)(C)C)C3)nc(N)c2cc1OC (stereo not given)	–	inactive	–
CC(=O)N[C@H](C(=O)O)C(C)(C)SN=O	–	inactive	–
